Reference: PubChem BioAssay (Tox21)
Several values for one entry are separate records, joined by “and”; a condition that tells them apart may be missing. Identical values can stand only once. Unmarked numbers belong to inactive results. The call rests on the fitted dose curve.
On the % scale 0 is the no-effect control and ±100 the full control effect.

Assay: qHTS assay to identify small molecule agonists of the estrogen related receptor (ERR) signaling pathway from Tox21 library (AID 1224849); further: nearly all actives have a fitted effect of over 15% in size
Details: ERR reporter cell line, ONE-Glo luciferase, 18 h; at 8.39 µM (top of the series)
From the text: National Center for Advancing Translational Sciences [NCATS]
NIH Chemical Genomics Center [NCGC]
U.S. Environmental Protection Agency [EPA]
National Institutes of Environmental Health Sciences [NIEHS]
National Toxicology Program [NTP]
Estrogen related receptors (ERRs), the first orphan nuclear receptors discovered, play an important role in the control of cellular energy metabolism. ERRs are required for high-energy production in response to the environmental challenges. ERR-alpha was also identified as an adverse marker for breast cancer progression; ERR-alpha-positive tumors have a poor prognosis. To screen and to identify environmental compounds that perturb the ERR signaling pathways could provide valuable information for potential therapeutic or preventive measures in the treatment of metabolic disease. For identifying ERR agonists, ERR cell line (provided by NTP) has been used to screen Tox21 10K library.
The ERR cells were dispensed at 2,000 cells/5 ul/well in 1536-well white plates using a Multidrop dispenser. After the assay plates were incubated at a 37 C/5% CO2 incubator for 6 hours, 23 nL of compounds dissolved in DMSO, positive and negative controls or DMSO only was transferred to the assay plate by a pin tool. The plates were incubated at 37 C for 18 hours. 4 ul/well of One-Glo reagent was added into the assay plates using a Flying Reagent Dispenser. After 30-minute incubation at room temperature, the luminescence intensity in the plates was measured using a ViewLux plate reader.
Molecule `CC(O)CO` (stereo not given) has an activity change, positive = activation of -3.08%.

Same assay, conditions: ERR reporter cell line, ONE-Glo luciferase, 18 h; at 42.5 µM (top of the series)
Work on `CCCCC(CC)COC(=O)/C=C/c1ccc(OC)cc1` (stereo not given) yielded an activity change, positive = activation of -9.11%. Work on `CCCN(CCC)S(=O)(=O)c1ccc(C(=O)O)cc1` yielded an activity change, positive = activation of 3.98%. For `Nc1ccc(O)c(C(=O)O)c1`, the activity change, positive = activation was -9.77%. With `Cc1cc(=O)n(-c2ccccc2)n1C` the activity change, positive = activation was 4.6%. Work on `O=C(O)CCC(=O)O` yielded an activity change, positive = activation of 5.73%. Work on `CC(=O)OCC(COC(C)=O)OC(C)=O` yielded an activity change, positive = activation of 6.67%. With `CC1(C)[C@@H]2CC[C@@]1(C)C(=O)C2` the activity change, positive = activation was 1.44%. `O=c1cc[nH]c(=S)[nH]1` gave an activity change, positive = activation of 7.5%. With `Cc1ccc(S(=O)(=O)NC(=O)NN2CCCCCC2)cc1` the activity change, positive = activation was -3.23%. `O=C(C1CCCCC1)N1CC(=O)N2CCc3ccccc3C2C1` (stereo not given) showed an activity change, positive = activation of -13.9%. With `O=C1CN(/N=C/c2ccc([N+](=O)[O-])o2)C(=O)N1` the activity change, positive = activation was -52%. `COc1ccc2[nH]cc(CCNC(C)=O)c2c1` showed an activity change, positive = activation of 6.1%. In the case of `NNC(=O)c1ccncc1`, the activity change, positive = activation is reported as -2.18% and 2.7%. `Cc1ccccc1C(OCCN(C)C)c1ccccc1` (stereo not given) gave an activity change, positive = activation of 0.836%. `c1ccc2[nH]ccc2c1` gave an activity change, positive = activation of 11.1%. In the case of `Cc1cn([C@H]2C[C@H](N=[N+]=[N-])[C@@H](CO)O2)c(=O)[nH]c1=O`, the activity change, positive = activation is reported as 1.9%. In the case of `CCCCOC(=O)CC(CC(=O)OCCCC)(OC(C)=O)C(=O)OCCCC`, the activity change, positive = activation is reported as -18.7%. Work on `NC(=O)c1cnccn1` yielded an activity change, positive = activation of 4.26%. In the case of `CNC[C@H](O)c1cccc(O)c1`, the activity change, positive = activation is reported as 5.4%.

Same assay, conditions: ERR reporter cell line, ONE-Glo luciferase, 18 h; at 92.4 µM (top of the series)
For `CCCCC(CC)COC(=O)/C=C/c1ccc(OC)cc1` (stereo not given), the activity change, positive = activation was 7.09% and -5.92%. With `CCCN(CCC)S(=O)(=O)c1ccc(C(=O)O)cc1` the activity change, positive = activation was -17.4% and 3.56%. In the case of `Nc1ccc(O)c(C(=O)O)c1`, the activity change, positive = activation is reported as -1.78% and -6.73%. With `Cc1cc(=O)n(-c2ccccc2)n1C` the activity change, positive = activation was 1.91% and 2.64%. For `O=C(O)CCC(=O)O`, the activity change, positive = activation was 5.97% and 1.48%. For `CC(=O)OCC(COC(C)=O)OC(C)=O`, the activity change, positive = activation was -0.709% and 8.04%. With `CC1(C)[C@@H]2CC[C@@]1(C)C(=O)C2` the activity change, positive = activation was 5.63% and 2.83%. For `O=c1cc[nH]c(=S)[nH]1`, the activity change, positive = activation was 16.5% and 3.21%. In the case of `Cc1ccc(S(=O)(=O)NC(=O)NN2CCCCCC2)cc1`, the activity change, positive = activation is reported as -0.537% and -0.346%. With `O=C(C1CCCCC1)N1CC(=O)N2CCc3ccccc3C2C1` (stereo not given) the activity change, positive = activation was -22.9% and -18.8%. With `CC(O)CO` (stereo not given) the activity change, positive = activation was -3.85% and -1.76%. With `O=C1CN(/N=C/c2ccc([N+](=O)[O-])o2)C(=O)N1` the activity change, positive = activation was -64.2% and -59.1%. With `COc1ccc2[nH]cc(CCNC(C)=O)c2c1` the activity change, positive = activation was 9.68% and -2.51%. `NNC(=O)c1ccncc1` gave an activity change, positive = activation of -1.91%. With `Cc1ccccc1C(OCCN(C)C)c1ccccc1` (stereo not given) the activity change, positive = activation was 0.151% and 0.194%. In the case of `c1ccc2[nH]ccc2c1`, the activity change, positive = activation is reported as -76.8% and 0.106%. With `Cc1cn([C@H]2C[C@H](N=[N+]=[N-])[C@@H](CO)O2)c(=O)[nH]c1=O` the activity change, positive = activation was 1.55% and -3.89%. With `CCCCOC(=O)CC(CC(=O)OCCCC)(OC(C)=O)C(=O)OCCCC` the activity change, positive = activation was -11.9% and -24.8%. In the case of `NC(=O)c1cnccn1`, the activity change, positive = activation is reported as -0.224% and -0.902%. For `CNC[C@H](O)c1cccc(O)c1`, the activity change, positive = activation was -1.31% and 0.843%.
